Measurements reported in PubChem BioAssay AID720597 (Broad Institute, 2013).
Potency and affinity values are given separately.

biological target: NAD-dependent protein deacylase sirtuin-5, mitochondrial (Homo sapiens) (UniProt Q9NXA8); assay: blockers of sirtuin-5 peptide desuccinylation – biochemical, fluorescence imaging, cherry-pick, set 6, dose response (AID 720597); conditions: Purified SirT5, succinyl-peptide-AMC/trypsin fluorescence; series mostly up to 15 µM; activity change, negative = inhibition: at the top concentration;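 further: lower AMC signal can also come from blocking the trypsin step; 0% = median of neutral control wells and -100% = median of positive control wells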
Sequence (Q9NXA8 whole entry, looked up): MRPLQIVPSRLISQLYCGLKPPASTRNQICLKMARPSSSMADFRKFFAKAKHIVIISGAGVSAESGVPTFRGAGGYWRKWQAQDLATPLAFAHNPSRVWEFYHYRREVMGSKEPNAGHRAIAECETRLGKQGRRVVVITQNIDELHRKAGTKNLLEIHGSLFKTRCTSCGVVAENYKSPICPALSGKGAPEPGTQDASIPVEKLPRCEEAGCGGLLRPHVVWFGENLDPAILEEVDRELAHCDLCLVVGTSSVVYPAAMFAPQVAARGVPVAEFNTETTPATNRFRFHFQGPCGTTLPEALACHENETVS

Activity change, negative = inhibition, inactive:
O=C(NCC[C@@H]1CC[C@@H](NC(=O)C2CC2)[C@H](CO)O1)c1cc(Cl)cc(Cl)c1 19.4%
CC(C)NC(=O)N1CCCCN2[C@H](C1)[C@@H](c1ccc(C#CC3CC3)cc1)[C@@H]2CO -14.1%
CCCC#Cc1cnc2c(c1)C(=O)N([C@@H](C)CO)C[C@@H](C)[C@H](CN(C)S(=O)(=O)c1cccc(OC)c1)O2 11.7%
Cc1noc(C)c1NC(=O)Nc1ccc2c(c1)C(=O)N([C@H](C)CO)C[C@H](C)[C@@H](CN(C)C(=O)Nc1ccc(C(F)(F)F)cc1)OCCCC[C@H](C)O2 5.14%
C[C@H](CO)N1C[C@H](C)[C@@H](CN(C)S(=O)(=O)c2ccccc2)Oc2c(cccc2N(C)C)C1=O 2.92%
C[C@H]1CN([C@@H](C)CO)S(=O)(=O)c2ccc(C3=CCCCC3)cc2O[C@@H]1CN(C)S(=O)(=O)c1ccc(F)cc1 -13%
COc1cccc(CN2[C@@H](CO)[C@H](c3ccccc3)C23CN(C(=O)C2CCCC2)C3)c1 -11.3%
COc1ccc(-c2ccc([C@@H]3[C@H]4CN(C(=O)Cc5ccccn5)CC(=O)N4[C@H]3CO)cc2)cc1 -14.6%
COc1ccccc1S(=O)(=O)N(C)C[C@H]1Oc2cc(C#CCC(C)C)ccc2S(=O)(=O)N([C@H](C)CO)C[C@@H]1C -10.2%
O=C(NCC[C@@H]1CC[C@H](NC(=O)C2CC2)[C@H](CO)O1)c1cc(Cl)cc(Cl)c1 26.4%
CC(=O)N(C)C[C@@H]1Oc2ncc(-c3ccccc3C)cc2C(=O)N([C@H](C)CO)C[C@H]1C -1.22%
CCCC#Cc1ccc2c(c1)O[C@H](CN(C)C(=O)c1ccccc1F)[C@@H](C)CN([C@@H](C)CO)S2(=O)=O -29.6%
